Data taken from PubChem BioAssay (NCI).
Values joined by “and” are separate entries in the source; they are usually repeats but may differ in a detail not shown here. Equal values may be shown once. Compounds without any hit were thinned out: in the full panel of roughly 83,000, 20% have a hit.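 Cells were grown in 96-well plates and exposed to the test compound at a single concentration for 48 hours; results are reported as percent growth, with values below 10 considered active.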 Active and inactive are the calls of the source.

Test system: HL-60(TB) leukemia
Test: NCI-60 one-dose screen, 48 h (100 = growth as untreated, 0 = no growth, -100 = all killed)
Settings: 10 µM unless noted

Q: How did the growth turn out when `C=C1C(=O)O[C@H]2[C@H]1CC/C(C(=O)NCCOCCOCC(=O)Nc1ccc(OC)c(C(N)=O)c1O)=C\CC[C@@]1(C)O[C@@H]21` was run?
A: The growth was 81.3% (inactive).

Q: For `CN(CCc1ccccn1)c1ccccc1`, which growth is on record?
A: The growth was 34.4% (inactive).

Q: How did the growth turn out when `NNC(=O)c1ccc(C(=O)NN)cc1` was run?
A: Its growth is 124% (inactive).

Q: For `Cc1cc(N(CCNc2ccnc3cc(Cl)ccc23)Cc2ccco2)nc(Cl)n1`, which growth is on record?
A: The growth was -61.9% (active).

Q: With `CC(C)(O)C#CC#CC(C)(C)O` as the compound, how does the growth read?
A: The growth was 104% (inactive).

Q: With `CC(=O)c1ccc(N2C(=O)c3ccc(Oc4ccccc4)cc3C2=O)cc1` as the compound, how does the growth read?
A: The growth was 105% (inactive).

Q: How did the growth turn out when `COc1cc(-c2nnc(-c3nc(-c4cc(OC)c(OC)c(OC)c4)n4ccccc34)o2)ccc1N` was run?
A: Its growth is 64.8% (inactive).

Q: For `NCCSC(c1ccccc1)(c1ccccc1)c1ccccc1`, which growth is on record?
A: The growth was -17.3% (active).

Q: `O=C(N/N=C/c1ccc(F)cc1)c1ccccc1Nc1cccc(C(F)(F)F)c1` was tested. Which growth did it give?
A: The growth was 88.1% (inactive).

Q: Which growth does the source give for `O=C(O)c1cccc(Br)c1` here?
A: Its growth is 104% (inactive) and 98.8% (inactive).

Q: `O=C(NO)c1ccc(Cn2c(=O)n(-c3ccccc3)c(=O)c3ccccc32)cc1` was tested. Which growth did it give?
A: The growth was 1.26% (active).

Q: With `O=C(Nc1ccc(Cl)c(Cl)c1)Nc1ccc(Cl)c(Cl)c1` as the compound, how does the growth read?
A: Its growth is -56.8% (active) and 13% (inactive).

Q: For `O=C(NCCO)c1cccnc1`, which growth is on record?
A: The growth was 97.1% (inactive).

Q: With `C#Cc1ccccc1NC(=O)c1sc2nc3c(cc2c1N)CCCCC3` as the compound, how does the growth read?
A: Its growth is 99.7% (inactive).

Q: `O=C(O)c1cn(-c2ccccc2)nc1-c1ccc(O)cc1` was tested. Which growth did it give?
A: The growth was 95.7% (inactive).

Q: With `COc1cccc(-c2nc3sccn3c2-c2ccnc(NCCCNS(=O)(=O)c3ccc(C(F)(F)F)cc3)c2)c1` as the compound, how does the growth read?
A: The growth was 47.8% (inactive).

Q: With `COc1cccc(C2=NN3C(C2)c2cc(Br)cc(OC)c2OC32CCN(Cc3ccccc3)CC2)c1` (stereo not given) as the compound, how does the growth read?
A: The growth was 103% (inactive).

Q: For `OCC1C2C=CC(C2)C1CO` (stereo not given), which growth is on record?
A: The growth was 87.5% (inactive).

Q: With `COC(=O)[C@H]1[C@H](OC)[C@@H](OC(=O)/C=C/c2ccncc2)CC2CN3CCc4c([nH]c5cc(OC)ccc45)[C@@H]3C[C@@H]21` (stereo not given in full) as the compound, how does the growth read?
A: The growth was 28.6% (inactive).

Q: With `CCSc1nc(NC)c2cc(-c3ccc(C(F)(F)F)cc3)ccc2n1` as the compound, how does the growth read?
A: Its growth is 98.3% (inactive).

Q: With `Cc1ccc(S(=O)(=O)C2=C3C(=C(c4ccccc4)c4ccccc43)CN(S(=O)(=O)c3ccc(C)cc3)C2)cc1` as the compound, how does the growth read?
A: The growth was 65.7% (inactive).

Q: With `O=C1/C(=C/c2ccccc2)SC(=S)N1CCc1ccc(O)cc1` as the compound, how does the growth read?
A: Its growth is 94.9% (inactive).

Q: For `Cc1ccc(C2=Nc3c(ccc4c(C)c(C)c(=O)oc34)OC2)cc1`, which growth is on record?
A: Its growth is 98.3% (inactive).

Q: Which growth does the source give for `CCC1S/C(=N\N=C(/C)c2ccc[nH]2)N(c2ccccc2)C1=O` (stereo not given) here?
A: Its growth is -63.7% (active).

Q: For `CC1OS(=O)OC1C` (stereo not given), which growth is on record?
A: Its growth is 96.3% (inactive) and 89.9% (inactive).

Q: With `N#C/C(=C/c1cc([N+](=O)[O-])ccc1Cl)C(N)=O` as the compound, how does the growth read?
A: Its growth is 91.7% (inactive).

Q: With `CCOC(=O)C1C(=O)C=C(c2ccc(OC)cc2)CC1c1sc(N(C)Cc2ccccc2)nc1Cl` (stereo not given) as the compound, how does the growth read?
A: The growth was 83% (inactive).

Q: `O=C(Nc1ccc(CN2CCOCC2)cc1)c1ccc(-c2cc(Cl)ccc2Cl)o1` was tested. Which growth did it give?
A: The growth was 28.8% (inactive).

Q: `O=C(Nn1c2c(sc1=Nc1ccccc1)C(=O)c1ccccc1C2=O)c1cc2ccc1CCc1ccc(cc1)CC2` was tested. Which growth did it give?
A: Its growth is 91.6% (inactive).

Q: For `CC(C)Sc1nc(NN)c(C#N)c(-c2ccccc2)n1`, which growth is on record?
A: Its growth is 98.8% (inactive).

Q: How did the growth turn out when `CCCCOC(=O)c1c(C)[nH]c(/C=C2\N=C(c3ccc[nH]3)C=C2OC)c1C` was run?
A: Its growth is 8.01% (active).

Q: `O=C1C(Cl)=C(Nc2ccc(Nc3ccccc3)c(NC3=C(Cl)C(=O)c4ccccc4C3=O)c2)C(=O)c2ccccc21` was tested. Which growth did it give?
A: Its growth is 61.6% (inactive).

Q: How did the growth turn out when `CCN(CC)C(=O)C1CCN(C(=O)c2ccccc2)CC1` was run?
A: Its growth is 89.3% (inactive).

Q: With `COc1cc(-c2nc(SCC(C)C)nc(Nc3cccc4ccccc34)c2C#N)cc(OC)c1OC` as the compound, how does the growth read?
A: The growth was 79.1% (inactive).

Q: How did the growth turn out when `N#CC1=C(/N=C/c2ccccc2)Oc2c(ccc3ccccc23)C1c1ccccc1` (stereo not given) was run?
A: Its growth is 0.269% (active).

Q: How did the growth turn out when `COc1cc(NC(C)CCCN2C(=O)c3ccccc3C2=O)c2ncccc2c1OC` (stereo not given) was run?
A: The growth was -96.9% (active).

Q: With `COc1ccc(-c2nc(-c3nc4ccc(F)cc4[nH]3)cc3c2[nH]c2ccccc23)cc1` as the compound, how does the growth read?
A: The growth was 26.1% (inactive).

Q: How did the growth turn out when `O=C(c1ccc(Cl)cc1)C(NCCO)c1ccc(Cl)cc1` (stereo not given) was run?
A: Its growth is 86.9% (inactive) and 116% (inactive).

Q: Which growth does the source give for `COc1cc(C(=O)/C=C/c2c[nH]c3ccccc23)cc(OC)c1OC` here?
A: The growth was -12% (active).

Q: For `CCN(CC)CCCC(C)N(Cc1ccccc1)CC(O)c1ccc(Cl)cc1` (stereo not given), which growth is on record?
A: Its growth is 101% (inactive) and 106% (inactive).
